Experiment in all cases: NCI-60 one-dose screen, 48 h (100 = growth as untreated, 0 = no growth, -100 = all killed)
What all share (details): 10 µM unless noted

For test [1], the system named is DU-145 prostate.
For test [2], the system named is K-562 leukemia.
Test [3] relates to MALME-3M melanoma.
For test [4], the system named is MDA-MB-231 breast.
Test [5] concerns RXF 393 renal.
For test [6], the system named is SF-268 CNS.
Test [7] relates to SF-295 CNS.
The test system of test [8] is SF-539 CNS.
Test [9] deals with UACC-257 melanoma.
For test [10], the system named is M14 melanoma.

This is part of a sample that, as a whole, favours compounds with a hit. Of some 83,000 tested, about 20% had one in any assay.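 Single-concentration screen, 48 h exposure, 96-well plates. Endpoint: percent growth. Below 10 = active.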 Unmarked numbers belong to inactive results. Activity calls are given as the source filed them.

On to `CC1(C)[C@@H](O)CC[C@]2(C)[C@H]3CC[C@@H]4[C@H]5[C@H](C(=O)/C=C\c6ccncc6)CC[C@]5(O)CC[C@@]4(C)[C@]3(C)CC[C@@H]12`, for which the growth is 38% in test [1]; 9.43% (active) in test [2]; 94.3% in test [3]; -8.43% (active) in test [4]; -13.7% (active) in test [5]; 50.2% in test [6]. Moreover, the growth was 93.3% in test [7], 37.9% in test [8], 72.8% in test [9] and 67.4% in test [10].

Take `CC(C)(O)c1cncc(-c2ccc3ncnc(NCc4ccccc4)c3c2)c1`: the growth was 62.7% in [1]; 103% in test [2]; 101% in test [3]; 72.9% in test [4]; -7.38% (active) in [5]; 65% in test [6]. The growth was 85% in test [7], 85.3% in [8], 95.5% in test [9] and 105% in [10].

Turning to `Cc1cccc2c3c(sc12)C(c1ccc(Cl)cc1)c1c(nc(CC(=O)Nc2ccccc2)[nH]c1=O)O3` (stereo not given), the growth in test [1] is 93%; in test [2], 20.9%; in [3], 51.3%; in test [4] it was 77%; in test [5] it was 39.9%; in [6] it was 66.7%. Further, the growth in test [7] is 29.1%; in [8], 40%; in test [9] it was 79.8%; in [10], 61.7%.

`CCNC(=O)N1CCc2cc(OC)c(OCCc3ccc(OC)cc3)cc2C1c1ccc(Cl)cc1C` (stereo not given): the growth was 16.2% in test [1]; 12.3% in test [2]; 60.4% in test [3]; 12.4% in test [4]; -4.98% (active) in test [5]; 27.1% in test [6]. For the same molecule, the growth is 13.3% in test [7], 5.79% (active) in test [8], 44.7% in [9] and 17.5% in test [10].

For the molecule `O=C(Cn1c(-c2ccccc2)nc2cc(Cl)c(Cl)cc21)N=Nc1c(O)[nH]c2ccc(Cl)cc12`, the growth in [1] was 75.7%; in test [2], 63.2%; in test [3] it was 81.6%; in [4] it was 85%; in test [5] it was -5.08% (active); in test [6], 104%. The growth in test [7] was 77.7%; in test [8] it was 79.4%; in [9], 84.4%; in test [10], 60.7%.

For the molecule `CCCSc1nc(Nc2ccc(/C(C)=N\NC(N)=S)cc2)c(C#N)c(-c2ccccc2)n1`, the growth in test [1] is 66.3%; in test [2] it was 56.5%; in test [3], 97.9%; in test [4], 72.9%; in test [5], -4.63% (active); in test [6] it was 103%. For the same molecule, the growth in test [7] was 51.8%; in test [8] it was 36.4%; in [9], 105%; in test [10], 99.6%.

For `CC[C@H](CO)Nc1ccc2ncc(C#Cc3cncc(C(=O)Nc4ccc(CN5CCN(C)CC5)c(C(F)(F)F)c4)c3)n2n1`, the growth in test [1] is -94.3% (active); in [2], 0.0289% (active); in [3], -81.5% (active); in test [4], -60.6% (active); in test [5], -95.7% (active); in test [6] it was -60.5% (active). In addition, the growth in [7] is -82.1% (active); in test [8] it was -91.5% (active); in [9] it was -85.9% (active); in [10], -95.5% (active).

Turning to `Nc1nc(Nc2ccccc2SSc2ccccc2Nc2nc(N)nc(-c3cccc(Br)c3)n2)nc(-c2cccc(Br)c2)n1`, the growth in test [1] is 62.1%; in test [2], 58.8%; in test [3] it was 99.9%; in test [4], 57.3%; in test [5] it was 58%; in test [6] it was 36.9%. Besides, the growth in test [7] is 29.8%; in [8] it was 95.2%; in [9] it was 112%; in test [10], 90.4%.

For `Cc1cc(C)c(N2C(=O)CC(Nc3ccc(Cl)cc3Cl)C2=O)c(C)c1` (stereo not given), the growth in test [1] was 110%; in test [2], 102%; in test [3], 96.7%; in test [4] it was 102%; in test [5], 121%; in test [6], 106%. The growth in [7] was 105%; in test [8], 96.8%; in [9], 103%; in test [10], 103%.

Turning to `COc1ccccc1C(=O)Nc1cccc2c1C(=O)C(=O)C=C2`, the growth was 93.6% in test [1]; 63.2% in test [2]; 95.4% in test [3]; 80.7% in test [4]; 62.4% in test [5]; 87% in [6]. The growth in [7] was 98.8%; in test [8] it was 103%; in [9], 106%; in test [10] it was 119%.

For the molecule `O=C(c1ccc(Cl)cc1)C1[C@H](c2ccc(Cl)cc2)[C@@H](c2ccccc2)NC12C(=O)Nc1ccccc12` (stereo not given in full), the growth in [1] was 65.1%; in test [2], 33.6%; in [3] it was 78.7%; in test [4] it was 53.6%; in test [5], 48%; in [6], 48.1%. For the same molecule, the growth was 45.6% in [7], 74.8% in [8], 75.2% in [9] and 50.2% in test [10].

On to `O=C1C(c2ccccc2)=C(N2CCc3ccccc32)OC1(Cl)Cl`, for which the growth is 69.4% in [1]; 8.28% (active) in [2]; -27.3% (active) in test [3]; 82% in test [4]; 33.3% in test [5]; 83.1% in [6]. For the same molecule, the growth in test [7] was 83.6%; in test [8], 75.8%; in test [9], 91.4%; in test [10] it was 62.2%.

Regarding `O=C(O)c1cn(C2CC2)c2cc(N3CCN(C(=O)CN4C(=O)CSC4=O)CC3)c(F)cc2c1=O`, the growth was 90.5% in [1]; 102% in test [2]; 103% in test [3]; 81.2% in test [4]; 61.7% in [5]; 83.5% in test [6]. The growth is 106% in test [7], 88.5% in test [8], 107% in test [9] and 108% in [10].

In the case of `Nc1nc(Nc2ccccc2SSc2ccccc2Nc2nc(N)nc(-c3ccc4ccccc4c3)n2)nc(-c2ccc3ccccc3c2)n1`, the growth is 60.7% in [1]; 69.7% in test [2]; 93.1% in [3]; 60.9% in test [4]; 79.5% in test [5]; 74.9% in test [6]. Also, the growth in [7] was 67.7%; in [8], 99%; in test [9], 112%; in test [10], 95%.

On to `O=C1/C(=C/C=C/c2ccco2)SC(=S)N1C1CCCCC1`, for which the growth in test [1] is 95%; in [2] it was 83.5%; in [3], 83.6%; in [4] it was 74%; in test [5], 47.7%; in [6], 109%. Moreover, the growth in test [7] is 97.6%; in test [8], 94.8%; in [9] it was 67.7%; in [10], 93.8%.

For the molecule `C[C@@H](Nc1c(C#N)cnc2ccc(-c3cnc(Cl)c(NS(C)(=O)=O)c3)cc12)c1ccccc1`, the growth in test [1] was 7.73% (active); in test [2], 15.3%; in test [3] it was -12.9% (active); in test [4], 11.5%; in test [5] it was -40.2% (active); in test [6] it was -1.52% (active). In addition, the growth in test [7] is -20.8% (active); in test [8] it was -20.7% (active); in test [9], 14.8%; in test [10], 4.3% (active).

For the molecule `CC(=O)c1cc(C(=O)N2c3ccccc3Sc3ccccc32)n2ccc3ccccc3c12`, the growth in test [1] is 53%; in [2], 20.1%; in test [3], 49.6%; in [4] it was 76.7%; in test [5] it was 31.7%; in test [6] it was 54.1%. The growth in test [7] is 18.8%; in test [8] it was 29.5%; in test [9] it was 57.4%; in [10], 33.1%.

Take `CC(=O)c1ccc(Nc2nc(SCC(C)C)nc(-c3ccccc3)c2C#N)cc1`: the growth was 107% in [1]; 95.4% in test [2]; 94.9% in [3]; 73.5% in test [4]; -1.29% (active) in test [5]; 72% in test [6]. The growth was 17% in test [7], 63.9% in test [8], 105% in test [9] and 103% in test [10].

For the molecule `COc1ccc(C(=O)CSc2nc3c(c(Nc4ccc(S(N)(=O)=O)cc4)n2)CCCC3)cc1`, the growth is 93.6% in [1]; 72.7% in test [2]; 103% in test [3]; 88.1% in test [4]; 82.5% in [5]; 108% in test [6]. Besides, the growth in test [7] is 90.6%; in test [8], 83.1%; in test [9], 109%; in test [10], 104%.

`Cc1nc2ncc(-c3ccc4ncnc(NCc5ccccc5)c4c3)cc2[nH]1`: the growth is 27.4% in [1]; 84.2% in test [2]; 63.4% in test [3]; 24.4% in test [4]; -18.1% (active) in [5]; 37.6% in [6]. The growth in test [7] was 61.5%; in [8], 60.6%; in test [9] it was 75.7%; in [10] it was 81.4%.

Consider `Nc1nc(-c2cccc([N+](=O)[O-])c2)c(N=Nc2cccc([N+](=O)[O-])c2)s1`, for which the growth in test [1] is 56.7%; in test [2], 81.9%; in test [3], 52.4%; in [4], 19.5%; in [5], -64.5% (active); in [6] it was 14.7%. The growth in test [7] was 1.91% (active); in test [8], -26.4% (active); in test [9], 88.6%; in [10], 14.9%.

In the case of `CCCn1cnc2c(c1=N)C(c1ccc(Cl)cc1)c1sc3c(C)cccc3c1O2` (stereo not given), the growth was 19.7% in test [1]; 7.73% (active) in test [2]; 59.5% in test [3]; 28.6% in [4]; -4.19% (active) in test [5]; 41.1% in [6]. Besides, the growth in test [7] was -6.66% (active); in test [8], -21.1% (active); in [9], 86.5%; in [10] it was 8.06% (active).

Consider `CN1c2ccccc2Sc2cc(C=C(C#N)C#N)ccc21`, for which the growth in test [1] is 110%; in test [2] it was 101%; in test [3] it was 98.3%; in [4] it was 92.3%; in [5], 92.1%; in test [6] it was 105%. Besides, the growth in test [7] is 103%; in test [8], 101%; in test [9] it was 97.5%; in test [10] it was 96%.

As for `C=C(C)[C@@H]1CC[C@]2(C(=O)NCCCCCN(CCC#N)CCC#N)CC[C@]3(C)[C@H](CC[C@@H]4[C@@]5(C)CCC(=O)C(C)(C)[C@@H]5CC[C@]43C)[C@@H]12`, the growth in test [1] is 96.2%; in test [2], 96.9%; in [3], 119%; in test [4], 107%; in test [5], 58.2%; in [6] it was 81.5%. Besides, the growth in test [7] was 99.6%; in [8], 101%; in [9] it was 103%; in test [10] it was 97.6%.

In the case of `COc1cccc(N2CCN(c3ncnc4c3[nH]c3ccc(F)cc34)C[C@H]2C)c1`, the growth was 81.5% in test [1]; 26.6% in test [2]; 48.2% in test [3]; 64.3% in test [4]; 88% in test [5]; 84.5% in [6]. Besides, the growth in test [7] is 31.8%; in [8] it was 69.6%; in test [9] it was 15.4%; in test [10], 41.7%.

Turning to `COc1cc(-c2nn(C(C)(C)C)cc2-c2ccnc(NCCCNS(=O)(=O)c3ccc(F)cc3)n2)ccc1Cl`, the growth in test [1] was 74.1%; in [2], 40.2%; in test [3], 86.1%; in test [4] it was 60.1%; in [5] it was 8.65% (active); in test [6] it was 58%. For the same molecule, the growth was 80.5% in test [7], 91.2% in test [8], 93.3% in test [9] and 93.3% in test [10].

For the origin of these results see PubChem BioAssay (NCI).
